# Data reported in PubChem BioAssay (EPA / NIEHS).
# Records with an inconclusive call do not appear. Active and inactive are the calls of the source. How the source made its calls: active means hit-call score of the fitted dose curve at least 0.9, where 1 is the maximum; inconclusive means response in the unintended direction; inactive means score below 0.9.
# How the values were obtained:
# [1] = target: human Opioid Receptor Delta 1 (Opiate D1), OPRD1 (gene 4985) (UniProt P41143); experiment: NVS_GPCR_hOpiate_D1: NovaScreen (NVS) G Protein-Coupled Receptor Assay for human Opioid Receptor Delta 1 (Opiate D1) (AID 2283280)
# Chain of human Opioid Receptor Delta 1 (Opiate D1), OPRD1 (gene 4985) (P41143 whole entry, looked up): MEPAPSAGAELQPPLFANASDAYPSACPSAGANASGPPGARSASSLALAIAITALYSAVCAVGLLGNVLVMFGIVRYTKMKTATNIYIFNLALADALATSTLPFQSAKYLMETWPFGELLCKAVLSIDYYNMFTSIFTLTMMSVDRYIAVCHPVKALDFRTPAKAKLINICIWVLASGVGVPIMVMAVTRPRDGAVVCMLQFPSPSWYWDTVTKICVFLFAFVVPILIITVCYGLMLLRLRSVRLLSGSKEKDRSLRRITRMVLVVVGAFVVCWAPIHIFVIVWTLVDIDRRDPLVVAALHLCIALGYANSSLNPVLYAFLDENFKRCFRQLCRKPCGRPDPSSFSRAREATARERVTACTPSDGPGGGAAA
# How it was run: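 Membrane preparations from CHO cells bearing the human receptor were incubated 1 h with test chemical, and bound radioligand was counted after filtration. Actives from 25 uM duplicate screening were retested in concentration-response.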
# [2] = target: human Purinergic Receptor P2Y, P2RY1 (gene 5028) (UniProt P47900); experiment: NVS_GPCR_hPY2: NovaScreen (NVS) G Protein-Coupled Receptor Assay for human Purinergic Receptor P2Y (AID 2283281)
# Chain of human Purinergic Receptor P2Y, P2RY1 (gene 5028) (P47900 whole entry, looked up): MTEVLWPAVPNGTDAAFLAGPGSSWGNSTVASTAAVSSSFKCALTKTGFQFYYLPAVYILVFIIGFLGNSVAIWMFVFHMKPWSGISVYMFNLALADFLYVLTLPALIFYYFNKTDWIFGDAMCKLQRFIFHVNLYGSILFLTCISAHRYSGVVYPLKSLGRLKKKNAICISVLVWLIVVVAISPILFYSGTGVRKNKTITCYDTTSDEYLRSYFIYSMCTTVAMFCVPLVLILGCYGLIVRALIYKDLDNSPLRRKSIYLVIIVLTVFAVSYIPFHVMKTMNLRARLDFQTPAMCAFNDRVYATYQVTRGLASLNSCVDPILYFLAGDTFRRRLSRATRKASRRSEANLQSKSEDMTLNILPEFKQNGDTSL
# How it was run: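 Filtration scintillation readout of radioligand displacement on U937 extract, measured 1 h post-dosing. Single 25 uM duplicate screen, then singleton concentration series to 50 uM for chemicals passing threshold; DMSO as baseline.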
# [3] = target: human Thromboxane A2 Receptor (TXA2), TBXA2R (gene 6915) (UniProt P21731); experiment: NVS_GPCR_hTXA2: NovaScreen (NVS) G Protein-Coupled Receptor Assay for human Thromboxane A2 Receptor (TXA2) (AID 2283282);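 further: actives reduce bound radioligand signal relative to DMSO baseline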
# Chain of human Thromboxane A2 Receptor (TXA2), TBXA2R (gene 6915) (P21731 whole entry, looked up): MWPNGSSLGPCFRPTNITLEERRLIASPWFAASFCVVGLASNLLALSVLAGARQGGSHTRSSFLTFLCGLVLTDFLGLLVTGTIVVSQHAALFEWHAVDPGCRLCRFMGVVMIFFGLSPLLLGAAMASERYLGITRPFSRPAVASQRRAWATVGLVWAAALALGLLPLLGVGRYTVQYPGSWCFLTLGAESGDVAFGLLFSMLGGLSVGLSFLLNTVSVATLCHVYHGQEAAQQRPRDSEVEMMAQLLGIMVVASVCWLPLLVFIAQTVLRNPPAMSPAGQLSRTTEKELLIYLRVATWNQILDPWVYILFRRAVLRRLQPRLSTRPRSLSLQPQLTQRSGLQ
# How it was run: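 Cell-free radioligand binding with human platelet-derived receptor; 1 h after dosing, filter-based scintillation counting, loss of signal vs DMSO. Primary screen in duplicate at 25 uM.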
# [4] = target: human Opioid Receptor Mu (Opiate Mu), OPRM1 (gene 4988) (UniProt P35372); experiment: NVS_GPCR_hOpiate_mu: NovaScreen (NVS) G Protein-Coupled Receptor Assay for human Opioid Receptor Mu (Opiate Mu) (AID 2283290);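 further: hits lower bound tracer signal versus DMSO meaning displacement of the ligand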
# Chain of human Opioid Receptor Mu (Opiate Mu), OPRM1 (gene 4988) (P35372 whole entry, looked up): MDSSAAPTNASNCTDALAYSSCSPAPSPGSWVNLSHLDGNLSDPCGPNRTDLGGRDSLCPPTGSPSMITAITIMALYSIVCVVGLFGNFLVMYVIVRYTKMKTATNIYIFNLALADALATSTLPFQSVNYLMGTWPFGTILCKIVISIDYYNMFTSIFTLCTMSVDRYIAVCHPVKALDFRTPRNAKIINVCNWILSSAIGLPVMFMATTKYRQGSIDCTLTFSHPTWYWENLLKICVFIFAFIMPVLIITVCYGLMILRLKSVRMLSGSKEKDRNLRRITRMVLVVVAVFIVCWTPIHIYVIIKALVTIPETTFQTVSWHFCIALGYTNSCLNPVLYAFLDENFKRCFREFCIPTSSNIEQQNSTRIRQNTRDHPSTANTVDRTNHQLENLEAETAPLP
# How it was run: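 CHO-derived receptor protein, cell-free; radioligand displacement, filtration + scintillation counting, read at 2.5 h. DMSO = negative control/baseline. Primary: 25 uM single conc, duplicate; secondary: concentration series.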
# [5] = target: human Muscarinic, M4 Receptor, CHRM4 (gene 1132) (UniProt P08173); experiment: NVS_GPCR_hM4: NovaScreen (NVS) G Protein-Coupled Receptor Assay for human Muscarinic, M4 Receptor (AID 2283274)
# Chain of human Muscarinic, M4 Receptor, CHRM4 (gene 1132) (P08173 whole entry, looked up): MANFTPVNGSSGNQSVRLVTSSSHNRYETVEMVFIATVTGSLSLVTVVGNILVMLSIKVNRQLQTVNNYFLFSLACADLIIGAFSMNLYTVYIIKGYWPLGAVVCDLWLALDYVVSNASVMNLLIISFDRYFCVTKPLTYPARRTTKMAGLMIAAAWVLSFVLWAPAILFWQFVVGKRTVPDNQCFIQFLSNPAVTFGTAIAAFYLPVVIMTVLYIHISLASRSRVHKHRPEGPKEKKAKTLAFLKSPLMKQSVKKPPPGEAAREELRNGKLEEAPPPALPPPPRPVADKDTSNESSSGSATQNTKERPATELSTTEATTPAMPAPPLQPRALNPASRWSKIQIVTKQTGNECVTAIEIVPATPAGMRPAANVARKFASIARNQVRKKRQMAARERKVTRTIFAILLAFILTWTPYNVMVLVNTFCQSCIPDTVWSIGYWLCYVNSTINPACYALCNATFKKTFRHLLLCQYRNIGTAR
# How it was run: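 Filter-based scintillation counting of radioligand bound to CHO-expressed human M4 preparations after 1 h; loss of signal fitted versus DMSO. Initial duplicate testing at 25 uM, concentration-response follow-up for actives.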
# [6] = target: rat Serotonin, 5-Hydroxytryptamine Receptor 1 (5HT1), Non-Selective Binding, Htr1a (gene 24473) (UniProt P19327); experiment: NVS_GPCR_r5HT1_NonSelective: NovaScreen (NVS) G Protein-Coupled Receptor Assay for rat Serotonin, 5-Hydroxytryptamine Receptor 1 (5HT1), Non-Selective Binding (AID 2283286)
# Chain of rat Serotonin, 5-Hydroxytryptamine Receptor 1 (5HT1), Non-Selective Binding, Htr1a (gene 24473) (P19327 whole entry, looked up): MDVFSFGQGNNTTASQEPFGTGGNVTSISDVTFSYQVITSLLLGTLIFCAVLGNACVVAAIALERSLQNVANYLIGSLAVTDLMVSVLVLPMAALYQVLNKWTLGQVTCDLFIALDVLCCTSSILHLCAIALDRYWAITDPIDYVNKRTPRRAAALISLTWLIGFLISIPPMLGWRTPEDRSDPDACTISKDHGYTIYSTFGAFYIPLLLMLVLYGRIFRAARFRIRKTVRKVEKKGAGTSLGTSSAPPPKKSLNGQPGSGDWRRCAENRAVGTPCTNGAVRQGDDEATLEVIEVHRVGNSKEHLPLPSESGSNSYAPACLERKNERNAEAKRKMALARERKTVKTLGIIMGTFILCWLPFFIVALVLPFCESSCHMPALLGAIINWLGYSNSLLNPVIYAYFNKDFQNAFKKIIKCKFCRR
# How it was run: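 Binding of a radioligand to rat cortex membranes is read by filtration and scintillation counting after 1 h. Compounds were screened at 25 uM in duplicate. Actives were then titrated to a top of 50 uM. DMSO is the baseline.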
# [7] = target: mouse Cholecystokinin, CCK1 Receptor (CCKA), Cckar (gene 12425) (UniProt O08786); experiment: NVS_GPCR_mCCKAPeripheral: NovaScreen (NVS) G Protein-Coupled Receptor Assay for mouse Cholecystokinin, CCK1 Receptor (CCKA) (AID 2283285)
# Chain of mouse Cholecystokinin, CCK1 Receptor (CCKA), Cckar (gene 12425) (O08786 whole entry, looked up): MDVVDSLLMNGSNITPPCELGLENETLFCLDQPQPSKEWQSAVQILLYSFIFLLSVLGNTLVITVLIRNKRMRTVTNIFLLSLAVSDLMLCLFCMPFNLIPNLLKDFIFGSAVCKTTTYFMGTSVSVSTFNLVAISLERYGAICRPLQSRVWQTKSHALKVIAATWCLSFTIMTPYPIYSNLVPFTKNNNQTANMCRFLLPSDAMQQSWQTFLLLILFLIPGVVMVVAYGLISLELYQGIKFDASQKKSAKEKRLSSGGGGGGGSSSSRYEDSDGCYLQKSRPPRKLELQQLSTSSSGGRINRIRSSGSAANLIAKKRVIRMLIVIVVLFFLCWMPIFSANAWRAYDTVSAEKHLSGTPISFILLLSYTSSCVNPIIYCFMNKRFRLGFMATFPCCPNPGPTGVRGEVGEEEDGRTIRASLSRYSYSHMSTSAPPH
# How it was run: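 Chemicals were first screened in duplicate at 25 uM, with those meeting threshold (e.g., 30% inhibition) retested in singleton concentration series to 50 uM maximum. Binding of radioligand to mouse pancreatic membranes was read after 2 h by filtration and scintillation counting.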
# [8] = system: rabbit Platelet Activating Factor Receptor (PAF), gene 100354046; experiment: NVS_GPCR_rabPAF: NovaScreen (NVS) G Protein-Coupled Receptor Assay for rabbit Platelet Activating Factor Receptor (PAF) (AID 2283287)
# How it was run: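 Rabbit platelet membrane preparation; radioligand displacement read by filter-based scintillation counting 1 h after dosing, loss of signal versus DMSO. Primary screen in duplicate at 25 uM, actives followed up in concentration series.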
# [9] = target: Muscarinic acetylcholine receptor M5 (Homo sapiens) (UniProt P08912); experiment: NVS_GPCR_hM5: NovaScreen (NVS) G Protein-Coupled Receptor Assay for human Muscarinic, M5 Receptor (AID 2283275)
# Chain of Muscarinic acetylcholine receptor M5 (Homo sapiens) (P08912 whole entry, looked up): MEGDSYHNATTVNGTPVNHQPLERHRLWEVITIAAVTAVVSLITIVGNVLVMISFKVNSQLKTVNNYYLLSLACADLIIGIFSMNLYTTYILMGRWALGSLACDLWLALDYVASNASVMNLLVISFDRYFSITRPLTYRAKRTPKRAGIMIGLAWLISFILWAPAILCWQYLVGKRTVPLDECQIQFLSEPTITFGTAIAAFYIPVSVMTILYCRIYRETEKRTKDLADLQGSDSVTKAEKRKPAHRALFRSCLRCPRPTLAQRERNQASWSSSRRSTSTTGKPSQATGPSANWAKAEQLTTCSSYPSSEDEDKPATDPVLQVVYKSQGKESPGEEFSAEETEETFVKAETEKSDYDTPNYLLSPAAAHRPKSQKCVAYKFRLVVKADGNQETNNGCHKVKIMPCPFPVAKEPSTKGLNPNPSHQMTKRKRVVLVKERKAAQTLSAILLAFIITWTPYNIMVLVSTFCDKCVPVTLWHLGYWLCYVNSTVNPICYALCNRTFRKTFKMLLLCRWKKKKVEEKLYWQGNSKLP
# How it was run: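 Chemicals passing a primary duplicate screen at 25 uM were run as singleton concentration series, maximum 50 uM. Displacement of a specific radioligand from CHO-extracted receptor was read by filter scintillation after 1 h, relative to DMSO.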
# [10] = target: human Neuropeptide Receptor Y1 (NPY1), NPY1R (gene 4886) (UniProt P25929); experiment: NVS_GPCR_hNPY1: NovaScreen (NVS) G Protein-Coupled Receptor Assay for human Neuropeptide Receptor Y1 (NPY1) (AID 2283276)
# How it was run: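 Displacement of specific radioligand from NPY1 receptor of SK-N-MC origin, read by filtration and scintillation after 1 h. Compounds first tested at 25 uM in duplicate, then actives in concentration series; signal loss relative to DMSO.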
# [11] = target: Neuropeptide Y receptor type 2 (Homo sapiens) (UniProt P49146); experiment: NVS_GPCR_hNPY2: NovaScreen (NVS) G Protein-Coupled Receptor Assay for human Neuropeptide Receptor Y2 (NPY2) (AID 2283277)
# Chain of Neuropeptide Y receptor type 2 (Homo sapiens) (P49146 whole entry, looked up): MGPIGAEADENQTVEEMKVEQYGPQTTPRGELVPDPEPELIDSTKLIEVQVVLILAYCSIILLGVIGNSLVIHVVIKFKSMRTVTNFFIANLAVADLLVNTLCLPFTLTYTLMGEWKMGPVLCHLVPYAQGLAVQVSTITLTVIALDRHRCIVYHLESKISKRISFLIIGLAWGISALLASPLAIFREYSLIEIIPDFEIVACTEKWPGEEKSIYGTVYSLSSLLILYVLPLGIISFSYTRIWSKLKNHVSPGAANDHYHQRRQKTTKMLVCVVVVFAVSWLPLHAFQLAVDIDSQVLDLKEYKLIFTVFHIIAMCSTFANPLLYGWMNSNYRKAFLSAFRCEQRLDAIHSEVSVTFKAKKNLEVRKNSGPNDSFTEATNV
# How it was run: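 Chemicals were first tested in duplicate at 25 uM, then actives in singleton concentration series to 50 uM. Tracer binding to SK-N-MC-derived protein measured cell-free after 1 h via filter scintillation; signal loss relative to DMSO.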
# [12] = target: human Neurokinin, NK2 Receptor, TACR2 (gene 6865) (UniProt P21452); experiment: NVS_GPCR_hNK2: NovaScreen (NVS) G Protein-Coupled Receptor Assay for human Neurokinin, NK2 Receptor (AID 2283278);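 further: actives reduce bound radioligand signal relative to DMSO baseline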
# Chain of human Neurokinin, NK2 Receptor, TACR2 (gene 6865) (P21452 whole entry, looked up): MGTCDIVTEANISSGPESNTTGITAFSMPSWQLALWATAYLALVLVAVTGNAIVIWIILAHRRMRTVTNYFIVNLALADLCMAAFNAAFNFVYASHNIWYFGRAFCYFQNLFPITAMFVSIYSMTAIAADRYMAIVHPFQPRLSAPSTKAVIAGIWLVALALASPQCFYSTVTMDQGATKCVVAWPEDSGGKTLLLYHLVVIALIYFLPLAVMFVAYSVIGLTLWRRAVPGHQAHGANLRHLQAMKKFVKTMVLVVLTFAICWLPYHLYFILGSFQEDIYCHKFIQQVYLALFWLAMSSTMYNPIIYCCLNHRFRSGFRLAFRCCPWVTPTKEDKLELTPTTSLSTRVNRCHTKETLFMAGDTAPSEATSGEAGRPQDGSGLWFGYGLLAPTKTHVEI
# How it was run: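 Filter-based scintillation counting measured radioligand bound to receptor extracted from CHO cells, 4 hours after compound addition. Chemicals screened first at 25 uM in duplicate, with actives retested in concentration series relative to DMSO.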
# [13] = target: human Neurotensin Receptor (NTS), NTSR1 (gene 4923) (UniProt P30989); experiment: NVS_GPCR_hNTS: NovaScreen (NVS) G Protein-Coupled Receptor Assay for human Neurotensin Receptor (NTS) (AID 2283279)
# Chain of human Neurotensin Receptor (NTS), NTSR1 (gene 4923) (P30989 whole entry, looked up): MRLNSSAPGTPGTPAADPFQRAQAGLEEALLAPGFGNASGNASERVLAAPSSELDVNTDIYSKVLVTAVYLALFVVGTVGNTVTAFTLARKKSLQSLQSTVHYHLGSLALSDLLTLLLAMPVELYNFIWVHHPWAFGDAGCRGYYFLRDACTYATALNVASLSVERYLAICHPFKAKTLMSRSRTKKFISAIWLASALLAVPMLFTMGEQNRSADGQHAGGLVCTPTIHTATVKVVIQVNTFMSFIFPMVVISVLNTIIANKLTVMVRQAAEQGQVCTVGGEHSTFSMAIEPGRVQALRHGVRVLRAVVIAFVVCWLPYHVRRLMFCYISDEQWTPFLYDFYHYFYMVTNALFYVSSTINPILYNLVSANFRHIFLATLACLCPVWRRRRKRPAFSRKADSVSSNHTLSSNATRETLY
# How it was run: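 Compounds competed with a radiolabelled ligand for binding to CHO-derived human neurotensin receptor; bound signal counted after filtration, 1 h. Screened first at a single concentration of 25 uM in duplicate, then concentration series to 50 uM maximum for actives.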
# [14] = target: human Orphanin, Opioid Related Nociceptin Receptor 1 (ORL1), OPRL1 (gene 4987) (UniProt P41146); experiment: NVS_GPCR_hORL1: NovaScreen (NVS) G Protein-Coupled Receptor Assay for human Orphanin, Opioid Related Nociceptin Receptor 1 (ORL1) (AID 2283283)
# Chain of human Orphanin, Opioid Related Nociceptin Receptor 1 (ORL1), OPRL1 (gene 4987) (P41146 whole entry, looked up): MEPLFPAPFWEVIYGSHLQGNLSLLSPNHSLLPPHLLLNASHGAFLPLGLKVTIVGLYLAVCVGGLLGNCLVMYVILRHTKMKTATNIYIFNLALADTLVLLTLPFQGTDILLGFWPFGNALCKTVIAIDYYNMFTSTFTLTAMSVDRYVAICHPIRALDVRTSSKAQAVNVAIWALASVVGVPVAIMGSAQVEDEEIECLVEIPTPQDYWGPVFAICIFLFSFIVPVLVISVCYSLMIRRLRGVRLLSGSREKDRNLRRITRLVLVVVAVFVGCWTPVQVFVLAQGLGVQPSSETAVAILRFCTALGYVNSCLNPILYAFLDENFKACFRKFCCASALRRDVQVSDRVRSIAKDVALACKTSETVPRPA
# How it was run: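 Cell-free binding using HEK293-derived receptor protein: radioligand displacement measured by filter scintillation 1 hour after dosing. Primary testing at 25 uM in duplicate, followed by singleton concentration series up to 50 uM; DMSO served as negative control.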
# [15] = system: 5-hydroxytryptamine receptor 2C (pig); experiment: NVS_GPCR_p5HT2C: NovaScreen (NVS) G Protein-Coupled Receptor Assay for pig Serotonin, 5-Hydroxytryptamine Receptor 2C (5HT2C) (AID 2283288)
# How it was run: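 Radioligand displacement on membranes from pig choroid plexus, detected by filter scintillation counting after 1 h. Tested first at a single 25 uM in duplicate, then in concentration-response for actives; DMSO served as baseline.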
# [16] = system: guinea pig Atrionatriuretic Peptide Receptor A (ANPA), gene 100135578; experiment: NVS_GPCR_gANPA: NovaScreen (NVS) G Protein-Coupled Receptor Assay for guinea pig Atrionatriuretic Peptide Receptor A (ANPA) (AID 2283291)
# How it was run: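 Displacement of specific radioligand from guinea pig cerebellum membranes was read by scintillation after 1 h. A duplicate single-point screen at 25 uM was followed by a concentration series up to 50 uM, analysed relative to DMSO.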
smiles,measurement,setting,value
O=C(O)C(F)(F)C(F)(F)C(F)(F)C(F)(F)C(F)(F)C(F)(F)C(F)(F)C(F)(F)C(F)(F)F,AC50,[1],16.4 µM (active)
same,outcome,[2],inactive
same,AC50,[3],25 µM (active)
same,AC50,[4],25 µM (active)
CCC(=O)O[C@H]1CC[C@H]2[C@@H]3CCC4=CC(=O)CC[C@]4(C)[C@H]3CC[C@]12C,AC50,[5],2.04 µM (active)
CCC(C)(CC)c1cc(NC(=O)c2c(OC)cccc2OC)on1,AC50,[3],1.03 µM (active)
same,outcome,[6],inactive
CCOC(=O)C(O)(c1ccc(Cl)cc1)c1ccc(Cl)cc1,outcome,[3],inactive
same,AC50,[7],11.7 µM (active)
same,AC50,[8],7.46 µM (active)
CCCCCCCCCC[N+](C)(C)CCCCCCCCCC,AC50,[5],3.56 µM (active)
same,AC50,[9],2.39 µM (active)
same,AC50,[10],7.12 µM (active)
same,AC50,[11],11.6 µM (active)
same,AC50,[12],2.98 µM (active)
same,AC50,[13],4.36 µM (active)
same,AC50,[1],4.31 µM (active)
same,AC50,[3],14.3 µM (active)
same,AC50,[14],7.48 µM (active)
same,AC50,[7],6.6 µM (active)
same,AC50,[8],7.2 µM (active)
same,AC50,[15],21.1 µM (active)
same,AC50,[4],4.3 µM (active)
O=S(=O)(O)C(F)(F)C(F)(F)C(F)(F)C(F)(F)C(F)(F)C(F)(F)F,outcome,[11],inactive
same,AC50,[3],14.5 µM (active)
same,outcome,[16],inactive
O=C(NC(=O)c1c(F)cccc1F)Nc1cc(Cl)c(OC(F)(F)C(F)F)c(Cl)c1,outcome,[3],inactive
CCC(C)(c1ccc(O)cc1)c1ccc(O)cc1,outcome,[12],inactive
same,AC50,[1],13.2 µM (active)
same,AC50,[15],16.9 µM (active)
same,AC50,[4],9.36 µM (active)
NS(=O)(=O)C(F)(F)C(F)(F)C(F)(F)C(F)(F)C(F)(F)C(F)(F)C(F)(F)C(F)(F)F,outcome,[4],inactive
same,outcome,[16],inactive
CC(C)(O)C(=O)Nc1ccc([N+](=O)[O-])c(C(F)(F)F)c1,outcome,[2],inactive
same,AC50,[15],19.2 µM (active)
Cc1ccccc1[N+](=O)[O-],outcome,[6],inactive
